Data on 58 molecules can be found in PubChem BioAssay AID2685 (National Center for Advancing Translational Sciences (NCATS), 2010).

About 2,100 (0.66%) of roughly 320,000 compounds were called active. Another 53% or so got no clear call; they are omitted. Calls follow the shape of the dose curve; as a rule, active = well fitted inhibition curve with a large enough effect in the signal ratio, with a control signal flat (not every such curve was filed as active); inconclusive = small, poorly fitted or top-dose-only effect, or effect the other way, or a change in a side signal; inactive = flat fitted curve, though single readings scatter; the % refers to the signal ratio. This excerpt belongs to a sample that is enriched for actives.
Potency is read from the fitted curve at half-maximal effect.

The nature of this test: qHTS Assay for Lipid Storage Modulators in Drosophila S3 Cells.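 As to cell number change: cells counted by Cell Tracker Red CMTPX staining in the red channel.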 As to lipid storage change, negative = inhibition: % is scaled to controls: 0 for no effect and ±100 for the full control effect. The conditions noted are these: BODIPY lipid droplet fluorescence, 18-24 h, cells fed with added oleic acid; cell number change: measured here: cell count max response; series mostly up to 46.1 µM. The method in brief: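 Drosophila S3 cells loaded with oleic acid (400 uM, as added) and compounds at several concentrations; lipid droplets imaged by 488-nm laser-scanning cytometry, 500–530 nm intensity and object ratio to cell channel. Percent activity normalized to 20 uM Triacsin C.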
Background: In qHTS, concentration-response curves come from the screen itself.
Turning to `CC(C)C(c1nnnn1C1CCCCC1)N1CCc2ccccc21` (centres undefined), the Potency entry is “inactive” and the cell number change was determined as 19.2%.

As to `CCn1c(=S)[nH]c2cc(C(=O)OC)ccc2c1=O`, the Potency result was “inactive” and the cell number change came out at 11.1%.

In the case of `COc1cc(F)c(C2=CC(=O)C[C@H](c3ccc4c(c3)OCO4)C2)cc1F`, the Potency result was “inactive” and the cell number change amounted to -8.29%.

`Cc1cccc(NC(=O)C2CC(=O)n3cnnc3S2)c1` (centres undefined): the Potency is 13 µM (active) and the cell number change is -1.17%.

Regarding `Cn1cc(CN2CCC(N3CCNC(=O)CC3)CC2)c(-c2ccccc2F)n1`, the Potency entry is “inactive” and the cell number change was determined as -9.69%.

With `Cc1ccc(C(=O)NCc2cccnc2)o1`, the Potency entry is “inactive” and the cell number change was -7.92%.

For the molecule `Nc1nc(-c2ccccc2)c(-c2ccccc2)s1`, the Potency result is “inactive”.

As to `O=c1cc(-c2ccc3c(c2)OCCO3)oc2ccc(Cl)cc12`, the Potency result was “inactive” and the cell number change was 12.3%.

Turning to `COCc1nnc(NS(=O)(=O)c2ccc(C)cc2)s1`, the Potency result was “inactive” and the cell number change was -2.98%.

With `COC(=O)C1CCN(Cc2cc(=O)oc3cc(C)c(Cl)cc23)CC1`, the Potency entry was “inactive” and the cell number change stood at 14.6%.

For the molecule `CC(=O)Nc1nnc(S(=O)(=O)N2CCN(c3ccc([N+](=O)[O-])cc3Cl)CC2)s1`, the Potency entry is “inactive” and the cell number change is -24.2%.

On to `O=[N+]([O-])c1cc(S(=O)(=O)N2CCCCCC2)ccc1F`, for which the Potency is 14.6 µM (active) and the cell number change is -27.8%.

As to `COc1ccccc1OCC(=O)Nc1cc(NC(=O)COc2ccccc2OC)cc(C(=O)O)c1`, the Potency result was “inactive” and the cell number change is -10.7%.

Turning to `CCOC(=O)c1c(NC(=O)c2ccc(C)cc2)sc2c1CC(C)(C)NC2(C)C`, the Potency entry was “inactive” and the cell number change turned out to be -1.96%.

For `c1ccc(C[C@H]2CNCCN2CCc2cccc3ccccc23)cc1`, the Potency result was “inactive” and the cell number change is -0.264%.

With `CC(=O)N1CCN(CCN=CC2=C(O)CC(c3cccs3)CC2=O)CC1` (centres undefined), the Potency was 20.6 µM (active) and the cell number change was -26.6%.

As to `CCOc1cc(CNCC2CCCN2CC)cc(Cl)c1OC` (centres undefined), the Potency entry is “inactive” and the cell number change is 12.4%.

As to `COP(=O)(OC)C(Nc1cc(Cl)cc(Cl)c1)c1cccc(O)c1` (centres undefined), the Potency entry was “inactive” and the cell number change turned out to be -20.9%.

`CCCCN1C(=O)C(=O)N(CC(=O)Nc2cc(OCC)c(N3CCOCC3)cc2OCC)C1=O`: the Potency entry was “inactive” and the cell number change amounted to -17.5%.

`Cc1cccc(OCC(=O)Nc2ccc3c(c2)nc(CCN2CCCCC2)n3C)c1`: the Potency result was “inactive”.

As to `CCC1C(=O)N=C(SCC(=O)Nc2ccccc2)NC1=O` (centres undefined), the Potency entry was “inactive” and the cell number change was 7.84%.

As for `CCN1CCN(C(=O)c2cc(COc3ccc4ncccc4c3)on2)CC1`, the Potency result is “inactive” and the cell number change came out at -6.54%.

Take `O=C(CN1CCCCCC1)Nc1ccc([N+](=O)[O-])cc1Cl`: the Potency entry is “inactive” and the cell number change was found to be -17.1%.

With `COc1ccc(OC)c(S(=O)(=O)N2CCCC(C(=O)N3CCCCCC3)C2)c1` (centres undefined), the Potency is 3.26 µM (active) and the cell number change worked out at -13.8%.

On to `Cc1ccc(-n2nc3c(c2NC(=O)C2CCCC2)CS(=O)(=O)C3)cc1`, for which the Potency entry was “inactive” and the cell number change was determined as -12.8%.

On to `O=C(CCN1CCN(CCO)CC1)Nc1ccc(F)c(F)c1`, for which the Potency is 6.51 µM (active) and the cell number change was 1.67%.

As for `CCCc1ccc2oc(C(=O)N3CCC(O)CC3)c(C)c2c1`, the Potency result is “inactive” and the cell number change was determined as 4.78%.

With `O=C(O)CCC(=O)OCC1CCCCC1`, the Potency result was “inactive” and the cell number change is 6.49%.

Regarding `COC(=O)c1cc(C(=O)Nc2cccc(C)n2)cc([N+](=O)[O-])c1`, the Potency entry is “inactive”.

On to `CCCCc1c(O)nc(SCC(=O)Nc2cccc3ccccc23)n(-c2ccccc2OC)c1=O`, for which the Potency is 20.6 µM (active) and the cell number change is 14.5%.

Take `CCSc1ccc(-c2ccco2)nn1`: the Potency entry is “inactive” and the cell number change was determined as 13.6%.

As to `COc1ccc(S(=O)(=O)N2CCC(C(=O)NCC3CCCO3)CC2)cc1` (centres undefined), the Potency result was “inactive”.

For `COC(=O)c1sccc1NC(=O)CC1C(=O)NCCN1C(=O)Nc1cc(Cl)ccc1OC` (centres undefined), the Potency entry was “inactive” and the cell number change amounted to 13.4%.

In the case of `O=C(CSc1nnc(-c2ccc(F)cc2)o1)NC1CCCCC1`, the Potency result is “inactive” and the cell number change was 12%.

For the molecule `O=C(Cn1c(=O)c2cccn2c2ccccc21)NCCc1ccc(Cl)cc1`, the Potency result was “inactive” and the cell number change worked out at 23.3%.

For `COc1ccc(CNC(=O)C2CCCN(S(=O)(=O)c3cnc[nH]3)C2)cc1` (centres undefined), the Potency is 8.2 µM (active) and the cell number change was -8.84%.

Take `CC12CN3CC(C)(CN(C1)C3c1ccccc1F)C2` (centres undefined): the Potency entry was “inactive”.

For `Cc1c(C(=O)NCCN(C)C)oc2ccc(S(=O)(=O)N3CCCC3)cc12`, the Potency is 0.116 µM (active) and the cell number change was 13.1%.

For the molecule `Cc1cc(NC(=O)c2cccs2)ncc1NC(=O)c1cccc(F)c1`, the Potency result was “inactive” and the cell number change was 0.447%.

`Cc1ccc(S(=O)(=O)Nc2ccc(-n3cnnn3)cc2)cc1`: the Potency entry is “inactive” and the cell number change was 12.5%.

On to `O=C(CN1C(=O)NC2(CCCC2)C1=O)Nc1ccccc1F`, for which the Potency entry is “inactive” and the cell number change is -18%.

Regarding `Cc1cc(C(=O)OCC(=O)NC2CCC(C)CC2)c(C)o1` (centres undefined), the Potency entry is “inactive” and the cell number change is 1.2%.

As for `O=C(NCCN1CCOCC1)c1ccncc1`, the Potency entry was “inactive” and the cell number change is -7.07%.

Consider `CCCCOc1ccc(C(O)(CCN2CCOCC2)c2ccccc2)cc1` (centres undefined), for which the Potency entry was “inactive” and the cell number change was -14.2%.

Consider `COC(=O)C1=C(NC(=O)C2CCCCC2)CCS1`, for which the Potency entry is “inactive” and the cell number change came to -10%.

With `COc1cccc(CNC(=O)C2(C)Oc3ccccc3NC2=O)c1` (centres undefined), the Potency is 23.1 µM (active) and the cell number change is 10.7%.

`Cn1c(=O)c2c(nc(NCCCO)n2Cc2cccc(Br)c2)n(C)c1=O`: the Potency result was “inactive”.

`C=CCn1c(SCC(=O)O)nnc1-c1ccc(C(C)(C)C)cc1`: the Potency result was “inactive” and the cell number change is 5.05%.

For `CCC(=O)c1ccc(OCC(=O)OCC(=O)NC2CCCC2)cc1`, the cell number change turned out to be -7.74% and the lipid storage change, negative = inhibition is 7.81% [at 0.0737 µM] (inactive).

Turning to `O=C(NC1CC1)C1CCN(C(=O)c2ccccc2Cl)CC1`, the Potency result is “inactive”.

In the case of `CC(=O)N1N=C(c2ccncc2)OC12CCCC2`, the Potency was 16.4 µM (active) and the cell number change came to -12.2%.

For the molecule `Cc1ccc(CNC(=O)CSc2nccn(-c3ccc(C)c(F)c3)c2=O)cc1`, the Potency is 14.6 µM (active) and the cell number change is -20%.

With `NS(=O)(=O)c1ccc(NC(=O)CSC2=NC(=O)C(c3ccccc3)C(=O)N2)cc1` (centres undefined), the Potency entry is “inactive” and the cell number change is -0.978%.

For `COC(CCN(C)C)(c1ccccc1)c1ccccc1`, the Potency is 0.184 µM (active) and the cell number change was -3.67%.

Take `CCCc1cc(=O)oc2cc(C)cc(OCC(=O)NCc3cccnc3)c12`: the Potency result is “inactive” and the cell number change is -12.5%.

In the case of `Cc1ccccc1S(=O)(=O)Nc1cccnc1`, the Potency entry was “inactive” and the cell number change was determined as 1.91%.

With `CCN(CC)c1ccc(C2NC(=O)NC(C)=C2C(=O)Nc2ccccc2)cc1` (centres undefined), the Potency is 1.64 µM (active) and the cell number change was found to be -25.6%.

Turning to `Cc1occc1C(=O)N1CCN(S(C)(=O)=O)CC1`, the Potency entry is “inactive” and the cell number change was found to be 15.2%.
